Source: PubChem BioAssay AID624093 (National Center for Advancing Translational Sciences (NCATS), 2012)
Results filed as inconclusive are left out. Activity calls are given as the source filed them. The call rests on the fitted dose curve; in most records, active means well fitted inhibition curve with a large enough effect; inconclusive means small, poorly fitted or top-dose-only effect; inactive means flat fitted curve, though single readings scatter.

target: Dual specificity tyrosine-phosphorylation-regulated kinase 1A (Homo sapiens) (UniProt Q13627); experiment: Confirmation Assay for Inhibitors of Dyrk1a (Kinase-Glo Assay): KU probe; details: Kinase-Glo ATP luminescence; series mostly up to 76.9 µM; activity, negative = inhibition: at the top concentration
From the text: NIH Molecular Libraries Probe Production Centers Network [MLPCN] NIH Chemical Genomics Center [NCGC] MLSCN Grant: 1R03MH084827-01 PI Name: Tom Misteli NCGC Assay Overview: The CMGC group of protein kinases which includes CDK-like kinases (Clk) and Dyks are essential kinases found in all eukaryotes. Clks have been implicated to play a role in the regulation of alternative splicing; while Dyrks, in particular over expression of Dyrk1A, has been linked to diseases as Down syndrome (DS; OMIM 190685) and Alzheimer disease (AD; OMIM 104300). Among the members of the CMGC group, the Clks and the Dyrks are very closely related therefore to determine validity and selectivity of an active compound observed in the CLK4 qHTS screen (AID:1770), a bioluminescent counter-screen against Dyrk1A was developed. In addition, potent and selective compounds against Dyrk1A were identified to further assess the role of this enzyme in DS and AD. Dyrk1A (Invitrogen, cat # PV3785) was assayed using ATP and DYRKtide (AnaSpec, cat# 62698) as substrates. Promega Kinase-Glo (cat# V6712) technology was used to detect the residual ATP following kinetic reaction. The Kinase-Glo Plus contains Ultra-Glo [5] luciferase and D-luciferin which generates a bioluminescence signal from the remaining ATP. No enzyme and harmine (Sigma, cat # 286044-1G), a compound shown to inhibit Dyrks were used as a positive control; while DMSO treatment was used as a negative control.
NCGC Assay Protocol Summary: Two uL/well of substrate solution (8uM Dyrktide, 2uM ATP, 25mM Tris-HCl pH 7.5, 10mM MgCl2 , 0.5mM EGTA, 5mM cystein, 0.01% Triton X-100 final concentration) was dispensed into 1536-well assay plates (Greiner, solid white, medium-binding plates) with Aurora Discovery BioRAPTR Flying Reagent Dispenser (FRD, Beckton-Dickenson). Compound solution (23 nL) was transferred to the assay plate using Kalypsys pin tool equipped with a 1536-pin tool. One uL/well enzyme solution (5nM Dyrk1A, 25mM Tris-HCl pH7.5, 10mM MgCl2, 0.5mM EGTA, 5mM cystein, 0.01% Triton X-100 final concentration) was then added using FRD yielding a total kinase reaction volume of 3uL/well. After 2 hours of room temperature incubation, 3uL Kinase-Glo detection reagent was added for a final assay volume of 6uL/well. The plates were spun for 30 seconds (1000 rpm) and incubated at ambient temperature for 2 minutes followed by a luminescence read using Perkin Elmer ViewLux plate reader at 3 seconds exposure time and 2x binning.

| SMILES | activity, negative = inhibition | Potency |
| --- | --- | --- |
| c1cnc(-c2ccc3c(c2)OCO3)nc1 | -7.86% (inactive) |  |
| COc1ccc(CNc2ccnc(-c3ccc(N(C)C)cc3)n2)cc1 | -1.18% (inactive) |  |
| c1coc(CNc2ncnc3ccc(-c4ccc5c(c4)OCO5)cc23)c1 |  | 104 nM (active) |
| CC(C)(C)CNc1ncnc2ccc(-c3ccc(C(=O)O)o3)cc12 |  | 2320 nM (active) |
| c1cncc(CNc2ccnc(-c3ccc4[nH]ncc4c3)n2)c1 |  | 654 nM (active) |
| FC(F)(F)c1cccc(Nc2nccc(-c3ccc4c(c3)OCO4)n2)c1 |  | 65.4 nM (active) |
| Cc1csc(CNc2ncnc3ccc(-c4ccc(CO)o4)cc23)n1 |  | 10400 nM (active) |
| Brc1ccc(CNc2ccnc(-c3ccc4c(c3)OCO4)n2)cc1Br | -10.1% (inactive) |  |
| CCNC(=O)c1ccc(-c2ccc3ncnc(NCC4CCCO4)c3c2)o1 (stereo not given) |  | 2600 nM (active) |
| FC(F)(F)c1cc(Br)cc(Nc2nccc(-c3ccc4c(c3)OCO4)n2)c1 |  | 519 nM (active) |
| COc1ccc(-c2ccnc(NCc3ccc(Cl)cc3)n2)cc1 |  | 1840 nM (active) |
| Clc1cc(CNc2ccnc(-c3ccc4c(c3)OCO4)n2)ccn1 |  | 23200 nM (active) |
| Cc1ccc(CNc2ccnc(-c3c(C)noc3C)n2)cc1 | -9.63% (inactive) |  |
| COc1ccc(-c2nccc(NCc3ccc(C)cc3)n2)cc1 | -10.8% (inactive) |  |
| c1nc(NC[C@@H]2CCCO2)c2cc(-c3ccc4c(c3)OCO4)ccc2n1 |  | 130 nM (active) |
| c1cncc(CNc2ccnc(-c3ccc4cn[nH]c4c3)n2)c1 |  | 2070 nM (active) |
| Brc1cc(Br)cc(CNc2ccnc(-c3ccc4c(c3)OCO4)n2)c1 | -18.5% (inactive) |  |
| Cc1noc(C)c1-c1ncccn1 | -1.99% (inactive) |  |
| Clc1ccc(CNc2ccnc(-c3ccc4c(c3)OCO4)n2)cc1 | -15.5% (inactive) |  |
| c1cncc(CNc2nccc(-c3ccc4cn[nH]c4c3)n2)c1 |  | 207 nM (active) |

| SMILES | activity, negative = inhibition | Potency |
| --- | --- | --- |
| CN(CC1CCCCO1)c1ncnc2ccc(-c3ccc4c(c3)OCO4)cc12 (stereo not given) |  | 207 nM (active) |
| c1cncc(CNc2ccnc(-c3cccc4ccccc34)n2)c1 |  | 41200 nM (active) |
| O=[N+]([O-])c1cc(Nc2nccc(-c3ccc4c(c3)OCO4)n2)cc(C(F)(F)F)c1 |  | 146 nM (active) |
| c1ccc(CNc2ccnc(-c3ccc4c(c3)OCO4)n2)cc1 |  | 26000 nM (active) |
| Cc1csc(CNc2ncnc3ccc(-c4ccc(C(=O)O)o4)cc23)n1 |  | 23200 nM (active) |
| Clc1ccc(CNc2nccc(-c3ccc4cn[nH]c4c3)n2)cc1Cl |  | 412 nM (active) |
| c1nc(NCC2CCCCO2)c2cc(-c3ccc4c(c3)OCO4)ccc2n1 (stereo not given) |  | 65.4 nM (active) |
| c1cncc(CNc2ncncc2-c2ccc3c(c2)OCO3)c1 |  | 26000 nM (active) |
| Cc1ccc(CNc2ccnc(-c3ccc4c(c3)OCO4)n2)cc1 | -13.7% (inactive) |  |
| O=C(O)c1ccc(-c2ccc3ncnc(NCC4CCCO4)c3c2)o1 (stereo not given) |  | 20700 nM (active) |
| Clc1ccc(CNc2nccc(-c3ccc4c(c3)OCO4)n2)cc1Cl |  | 164 nM (active) |
| CN(CC1CCCCC1)c1ncnc2ccc(-c3ccc4c(c3)OCO4)cc12 |  | 1160 nM (active) |
| Clc1ccc(CNc2ncncc2-c2ccc3c(c2)OCO3)cc1 |  | 26000 nM (active) |
| CN(C)c1ccc(-c2nccc(NCc3ccc(Cl)cc3)n2)cc1 | -1.69% (inactive) |  |
| CC(=O)c1ccc(-c2ccc3ncnc(NCc4ccc(C)o4)c3c2)o1 |  | 1640 nM (active) |
| Brc1ccc(CNc2nccc(-c3ccc4c(c3)OCO4)n2)cc1Br |  | 823 nM (active) |
| O=c1cnc2cnc(Nc3ccccc3)nc2n1CCc1ccccc1 |  | 292 nM (active) |
| Clc1ccc(CNc2nccc(-c3ccc4c(c3)OCCO4)n2)cc1Cl |  | 207 nM (active) |
| c1nc(NCC2CCCCC2)c2cc(-c3ccc4c(c3)OCO4)ccc2n1 |  | 116 nM (active) |
| O=C(O)c1ccc(-c2ccc3ncnc(NCc4nccs4)c3c2)o1 |  | 8230 nM (active) |
